About 4,300 (8.3%) of roughly 52,000 compounds were called active. Rule as the data show it: active = survival mostly below about 52% (no sharp cut-off); inactive = mostly above about 56%. The entries come from a sample that favours actives as a whole.

The experiment concerns DeltatarO mutant. Kind of experiment: S. aureus survival, RN4220 and DeltatarO strains – OD600, teichoic acid synthesis inhibitors, primary screen (AID 463173). Particulars: S. aureus RN4220 wild type/DeltatarO growth, OD600, 18 h, hits give low values, screened at 18.75 µg/mL (by protocol).
For the compound `O=C(CNC(=O)c1ccc(Cl)cc1)OCc1cc(=O)n2nc(C3CC3)sc2n1`, the survival was 67% (inactive).
As for `COc1ccc(OC)c(-c2noc(N3CCN(c4ccc(C(C)=O)cc4)CC3)n2)c1`, the figure is 134% (inactive).
As for `O=C(Cn1c(=O)nc(-c2ccccc2)c2ccccc21)NCCc1ccc(Cl)cc1`, the survival was 70% (inactive).
Turning to `CCOc1ccc2oc(=O)cc(CN3CCN(c4ccccc4)CC3)c2c1`, the survival is 83% (inactive).
The figure for `O=C(Nc1ccc(Cl)cc1-c1nc2ccccc2s1)c1ccco1` is 74% (inactive).
The figure for `Cc1cc2c(cc1C)-n1c(-c3ccccc3)c3c(=O)n(C)c(=O)n(C)c3c1C(c1ccco1)N2` (stereo not drawn) is 80% (inactive).
The figure for `CCOc1cc(C#N)c(NC(=O)c2ccc(OC)c(S(=O)(=O)N3CCCC3)c2)cc1OCC` is 52% (inactive); for `CCCCNc1oc(-c2ccc(COc3ccccc3C)o2)nc1C#N` it is 112% (inactive); for `CCOc1ccc(NC(=O)N2CCC(CN3CCC(C)CC3)CC2)cc1` it is 117% (inactive).
Consider `N#Cc1c(-n2ncnc2-c2ccccc2C(F)(F)F)sc2c1CCCCC2`, for which the survival is 6% (active).
As to `CC(C)NC(=O)c1cc2c(Cl)nc3ccccc3c2s1`, the survival was 56% (inactive).
As for `COC(=O)c1sc(-c2ccccc2)cc1NC(=O)c1cccc(F)c1`, the survival is 94% (inactive).
As for `CCc1ccc(-n2nnc(-c3nsc(NC(=O)c4ccccc4Cl)n3)c2C)cc1`, the figure is 15% (active); as for `CCCCNC(=O)CSc1nc2cc3c(cc2c(=O)n1CCCCCC(=O)NCc1ccc(OC)cc1)OCO3`, 79% (inactive).
As for `Cc1cc(C)c(NC(=O)CSc2nc(=O)n(Cc3cccnc3)c3c2CCC3)c(C)c1`, the figure is 104% (inactive).
As to `Cc1ccc2oc(-c3ccc(NC(=O)c4oc5ccc(Cl)cc5c4C)cc3)nc2c1`, the survival was 66% (inactive).
The figure for `COc1cccc(N2C(=O)CSC23C(=O)N(Cc2ccccc2F)c2ccccc23)c1` (stereo not drawn) is 67% (inactive).
As for `O=C(Nc1ccc(F)cc1)c1oc2ccccc2c1NC(=O)C12CC3CC(CC(C3)C1)C2`, the figure is 96% (inactive).
As for `COc1ccccc1NC(=O)c1c(C)cc(C)nc1SCC(=O)Nc1ccc(C)cc1`, the figure is 51% (inactive).
For `CCc1ccc(C2CC(=O)c3c([nH]c(C(=O)OC4CCCC4)c3C)C2)cc1` (stereo not drawn), the survival was 97% (inactive).
The figure for `CC(C)(C)C(=O)Nc1ccc(-c2nc3ccc(NC(=O)C(C)(C)C)cc3[nH]2)cc1` is 105% (inactive); for `O=C(CN1CCN(Cc2ccccc2Cl)C1=O)NCc1ccccc1Cl` it is 67% (inactive); for `CCOc1ccc(NC(=O)Cn2c(=O)n(CC(=O)NCCc3ccccc3)c(=O)c3sccc32)cc1` it is 71% (inactive).
In the case of `O=C(CN1CCC(N2CCCCC2)CC1)Nc1ccc2c(c1)OCCO2`, the survival was 96% (inactive).
The figure for `Cc1ccc(Cn2ccnc2SCC(=O)Nc2ccc3c(c2)OCO3)cc1` is 92% (inactive).
The figure for `O=C(NC1CCCCC1)c1cc2c(Cl)nc3ccccc3c2s1` is 80% (inactive); for `CCn1c(=O)cc(SCC(=O)NCc2ccc(C)cc2)c2ccccc21` it is 84% (inactive); for `Cc1ccccc1C(=O)Nc1ccc(OCc2cc(=O)n3cccc(C)c3n2)cc1` it is 88% (inactive).
The figure for `O=C(Cn1nc2c(cc1=O)CCCC2)NCc1ccc(Cl)cc1` is 115% (inactive).
As for `COc1cc(OC)c(NC(=O)NCCn2nnc3cc(S(=O)(=O)N(C)C)ccc32)cc1Cl`, the survival is 88% (inactive).
The figure for `COc1ccc2c(c1)c1c(c(=O)n(Cc3ccccc3)c(=O)n1CC(=O)Nc1c(C)cccc1C)n2C` is 72% (inactive); for `COc1ccccc1NC(=O)C1CCN(S(=O)(=O)c2cn(C)cn2)CC1` it is 69% (inactive).
As for `CN(C)c1ccc(CNC(=O)C2CCN(c3nc4ccccc4[nH]3)CC2)cc1`, the figure is 63% (inactive); as for `N#Cc1nc(-c2ccc(COc3ccccc3)o2)oc1NCc1ccccc1`, 70% (inactive).
The figure for `Cc1cc(OCCn2c(CCNC(=O)C3CCCCC3)nc3ccccc32)ccc1Cl` is 87% (inactive).
In the case of `CCOc1ccccc1C(=O)Nc1c(C(=O)Nc2ccc(F)cc2)oc2ccccc12`, the survival was 83% (inactive).
`COc1ccc(Cn2c(SCc3ccc(C(=O)NC4CCCC4)cc3)nc3cccnc32)cc1`: the survival is 69% (inactive).
In the case of `COc1ccccc1CNC(=O)c1ccc(CSc2nc3ccncc3n2Cc2ccccc2C)cc1`, the survival was 74% (inactive).
As for `COc1ccc(C)cc1NC(=O)N1CCC(CN2CCC(C)CC2)CC1`, the figure is 91% (inactive); as for `Cc1ccc(NC(=O)CCS(=O)(=O)c2cccc3nonc23)c(C)c1`, 99% (inactive); as for `O=C(O)C1C2C=CC(C2)C1C(=O)NCc1cccs1` (stereo not drawn), 83% (inactive).
For the compound `Cc1cccc(N2CCN(C(=O)CCc3nnc4n(CC(C)C)c(=O)c5ccccc5n34)CC2)c1C`, the survival is 74% (inactive).
The figure for `O=C(NC12CC3CC(CC(C3)C1)C2)N1CCC(O)(c2ccc3c(c2)OCO3)CC1` is 81% (inactive); for `CCn1cnc2cc(NCc3ccc(N(C)C)cc3)ccc21` it is 72% (inactive).
As for `Cc1cc(Cl)ccc1NC(=O)c1cccc(NC(=O)N2CCSc3ncccc32)c1`, the figure is 74% (inactive); as for `CCCN1CCN(CCCNC(=O)c2cc3c(s2)-c2ccccc2OC3)CC1`, 85% (inactive); as for `COc1ccc(-c2cc(C(F)(F)F)nc(SCC(=O)NC(C)c3ccccc3)n2)cc1` (stereo not drawn), 60% (inactive).
In the case of `COc1ccccc1OC(C)C(=O)Nc1c(C(=O)c2ccc(Cl)cc2)oc2ccccc12` (stereo not drawn), the survival was 81% (inactive).
As for `Cc1cccc(CS(=O)(=O)Cc2ccc(C(=O)NCc3ccc(Cl)cc3)o2)c1`, the figure is 130% (inactive).
As for `O=c1c(S(=O)(=O)c2ccccc2)cn(Cc2ccc(F)cc2)c2cc(N3CCCCC3)c(F)cc12`, the figure is 80% (inactive).
The figure for `COc1cccc(-n2c(-c3ccc(C)cc3)cc3c2CC(C)(C)CC3=O)c1` is 18% (active); for `COc1ccc(-c2cc(C(=O)Nc3ccc(C#N)cc3)no2)cc1` it is 46% (inactive).
On to `COc1cccc(CNC(=O)CSc2nc3ccccc3nc2Cc2ccccc2)c1`, for which the survival was 69% (inactive).
As for `COC(=O)c1c(NC(=O)c2cc3nc(-c4ccc(Br)cc4)cc(C(F)(F)F)n3n2)sc2c1CCCC2`, the figure is 70% (inactive); as for `Cc1cccc(NC(=O)CSc2nc3ccccc3nc2N2CCC(C)CC2)c1`, 8% (active); as for `O=S(=O)(Nc1nc2n(n1)C(c1ccc(F)cc1)C=C(c1ccc(Cl)cc1)N2)c1ccccc1` (stereo not drawn), 42% (active).
The figure for `CCOC(=O)c1c(C)oc2ncnc(Nc3ccc(CC)cc3)c12` is 85% (inactive).
The figure for `O=C(NCCCN1CCN(c2cccc(Cl)c2)CC1)c1cnn(-c2ccc(F)cc2)c1-n1cccc1` is 32% (active); for `COC(=O)c1ccc(CN(Cc2ccc(OC)c(OC)c2)S(=O)(=O)c2cc(C(=O)Nc3cccc(C)c3)ccc2F)cc1` it is 86% (inactive).
Regarding `CS(=O)(=O)N1CCC(n2c(C(F)(F)F)nc3cccnc32)CC1`, the survival is 47% (active).
The figure for `CCOc1ccc(/C=C/c2nc(C#N)c(N(C)C)o2)cc1` is 102% (inactive); for `CCOC(=O)c1sc(N2C(=O)c3oc4ccccc4c(=O)c3C2c2ccc(C(C)(C)C)cc2)nc1C` (stereo not drawn) it is 51% (active).
As for `CCN(CC)c1ccc(NC(=O)c2sc3nc4c(cc3c2N)CN(C)CC4)cc1`, the figure is 181% (inactive).
The figure for `O=C(NCc1ccc(F)cc1)c1cc2c(s1)-c1ccccc1SC2` is 45% (active); for `CCC(C(=O)Nc1cccc(C#N)c1)n1nc(-c2ccccc2)ccc1=O` (stereo not drawn) it is 40% (active); for `O=C(Nc1ccc(F)cc1)C1CCN(c2nc3ccccc3nc2C(F)(F)F)CC1` it is 118% (inactive).
Turning to `Cc1nn(Cc2ccc(Cl)c(Cl)c2)c(C)c1NC(=O)c1noc2c1CCc1ccccc1-2`, the survival is 46% (active).
The figure for `COc1ccccc1OCCn1c(NC(=O)c2ccccc2Cl)nc2ccccc21` is -3% (active); for `COc1ccc(NC(=O)c2oc3ccccc3c2NC(=O)C23CC4CC(CC(C4)C2)C3)c(OC)c1` it is 67% (inactive).
The figure for `Cn1c(C(C(=O)NCC2CCCO2)N(Cc2ccc(F)cc2)C(=O)Cn2nnc3ccccc32)nc2ccccc21` (stereo not drawn) is 95% (inactive); for `CC1=CCC(C(=O)Nc2nc3ccccc3s2)C(C(=O)O)C1` (stereo not drawn) it is 49% (inactive); for `CCN(C1CCCCC1)S(=O)(=O)c1cccc(S(=O)(=O)N2CCCC2)c1` it is 70% (inactive).
As for `Cc1noc(-c2ccc(N3CCCCC3C)c([N+](=O)[O-])c2)n1` (stereo not drawn), the figure is 108% (inactive).
With `CCOc1ccc(-n2nc(CO)c(C(=O)NCc3cccc(OC)c3)n2)cc1`, the survival is 41% (active).
The figure for `CCc1ccc(CNC(=O)c2cccc(-n3cnc4cccnc43)c2C)cc1` is 88% (inactive).
As for `COc1cccc(CC(=O)Nc2ccc(-c3nc4ccccc4s3)cc2)c1`, the figure is 0% (active); as for `COc1cccc2cc(-c3nc(Nc4cccc(C)c4)sc3C)c(=O)oc12`, 98% (inactive).
The figure for `O=c1c2oc3ccccc3c2n(Cc2ccc(Cl)cc2)c(=O)n1Cc1ccccc1` is 108% (inactive); for `CCc1ccccc1NC(=O)COCc1cc(-c2ccco2)on1` it is 55% (inactive); for `Cc1ccc(Cl)c2sc(NC(=O)c3ccc(S(=O)(=O)N4CCCC4)cc3)nc12` it is 63% (inactive).
`O=C(Cn1c2ncccc2c(=O)n1-c1ccccc1)NCc1ccccc1Cl`: the survival was 68% (inactive).
In the case of `COc1cc(NC(=O)N2CCSc3ccccc32)cc(OC)c1OC`, the survival was 52% (active).
As for `O=C(Nc1ccc(-c2nc3cc(NC(=O)c4ccccc4F)ccc3o2)cc1)c1ccccc1F`, the figure is 90% (inactive); as for `COc1ccc(OC)c(CCNc2nc3ccccc3c3nc(-c4cccnc4)nn23)c1`, 112% (inactive); as for `CC(=O)N1CCOc2cc(S(=O)(=O)Nc3cc(C(F)(F)F)ccc3Cl)c(C)cc21`, 94% (inactive).
As to `COc1ccc(NC(=O)N2CCN3CCCCC3C2)cc1OC` (stereo not drawn), the survival was 99% (inactive).
The figure for `O=C(O)c1cc2ccccc2[nH]c1=O` is 107% (inactive).
The figure for `FC(F)(F)c1cccc(N2CCN(c3nc4ccccc4n4cnnc34)CC2)c1` is 25% (active).
With `Cc1cc(Nc2ccc(Br)c(C)c2)n2nc(-c3ccco3)nc2n1`, the survival was -5% (active).
The figure for `Cc1ccc2c(=O)cc(C(=O)Nc3nc4ccc(Cl)cc4s3)oc2c1C` is 39% (active); for `CCOc1ccc(Oc2nc(NC)nc(N3CCOCC3)n2)nn1` it is 99% (inactive).
As for `Cc1cc2oc(C(=O)Nc3ccc(S(N)(=O)=O)cc3)cc(=O)c2cc1C`, the figure is 70% (inactive).
The figure for `COc1cc(NC(=O)Cn2ccn(Cc3ccccc3OC)c(=O)c2=O)cc(OC)c1` is 52% (inactive).

These data come from PubChem BioAssay AID463173 (ICCB-Longwood Screening Facility, Harvard Medical School, 2010).
